Whole data set: some 1,100 compounds, median “Renilla luciferase signal (cell health) relative to plate median” near 0.97, cut for the highest 2% near 1.6. Only a selection was taken, and the highest values are over-represented in it overall.
Test system: HEK293T (UBE3A T485A transfected, BAR Wnt reporter)
Experiment: Renilla luciferase signal (cell health) relative to plate median (fold (linear ratio)); higher = higher Renilla signal
Details: 24 h
How it was run: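 HEK293T cells carrying a transfected BAR firefly luciferase Wnt reporter, TK-Renilla and an expression plasmid were exposed to chemicals at 0.01–100 uM for 24 h, with dosing four hours after transfection. Readout used Dual-Glo luciferase. The firefly/Renilla ratio defined Wnt activity and raw Renilla defined cell health, each median-centred per plate. Figures are means of four biological replicates.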

Compound	Renilla luciferase signal (concentration: 0.01 uM)	Renilla luciferase signal (concentration: 0.1 uM)	Renilla luciferase signal (concentration: 1 uM)	Renilla luciferase signal (concentration: 10 uM)	Renilla luciferase signal (concentration: 100 uM)
CCCCOC(=O)[C@@H](C)Oc1ccc(Oc2ccc(C#N)cc2F)cc1 [Cyhalofop-butyl]	1.03	1.04	0.889	1.03	0.226
O=C1CCCO1 [4-Butyrolactone]	–	0.916	0.91	0.928	1.07
CCC(C)C1OC2(C=CC1C)CC1CC(CC=C(C)C(OC3CC(OC)C(OC4CC(OC)C([NH2+]C)C(C)O4)C(C)O3)C(C)C=CC=C3COC4C(O)C(C)=CC(C(=O)O1)C34O)O2.O=C([O-])c1ccccc1 (stereo not given) [Emamectin benzoate]	1.02	1.08	0.877	0.0929	0.0231
OCCOc1ccccc1 [2-Phenoxyethanol]	0.629	0.856	0.906	0.983	1.74
O=[As][O-].[Na+] [Sodium arsenite]	0.746	0.622	0.288	0.0446	0.0136
CCOP(=S)(OCC)Oc1ccc([N+](=O)[O-])cc1 [Parathion]	1.03	1.13	1.04	1.11	1.36
O=C(O)C1(c2ccc3c(c2)OC[C@H](Cc2ccc(-c4ccccc4)cc2)[C@H]3O)CCCC1	–	0.875	0.823	0.781	0.0901
CCC(C)(CC)c1cc(NC(=O)c2c(OC)cccc2OC)on1 [Isoxaben]	0.906	0.789	0.94	0.964	0.549
Clc1cccc(Cl)c1 [1,3-Dichlorobenzene]	–	0.976	1.06	1.08	1.26
O=C(NC(=O)c1c(F)cccc1F)Nc1cc(Cl)c(OC(F)(F)C(F)F)c(Cl)c1 [Hexaflumuron]	–	0.601	0.604	0.441	0.493
[OH][Sn]([c]1ccccc1)([c]1ccccc1)[c]1ccccc1 [Triphenyltin hydroxide]	0.857	0.622	0.135	0.0103	0.0121
CCCCCCCCc1ccc(O)cc1 [4-Octylphenol]	–	1.09	1.1	1.3	0.803
CCCCNC(=O)OCC#CI [3-Iodo-2-propynyl-N-butylcarbamate]	0.922	0.986	0.947	0.822	0.0151
CCOC(=O)C(O)(c1ccc(Cl)cc1)c1ccc(Cl)cc1 [Chlorobenzilate]	–	0.927	0.837	0.929	1.26
Brc1ccc(Oc2ccccc2)cc1 [p-Bromodiphenyl ether]	–	0.896	0.914	0.837	0.987
O=[N+]([O-])c1ccc(Oc2ccc(Cl)cc2Cl)cc1 [Nitrofen]	–	1.06	1.17	1.05	1.69
COC(=O)NC(=S)Nc1ccccc1NC(=S)NC(=O)OC [Thiophanate-methyl]	1.37	0.913	1	1.01	0.274
O=C(Nc1ccc2[nH]ccc2c1)c1cc2cc(F)ccc2n1Cc1cccc(F)c1	–	1.07	1.02	0.543	0.0428
CCCN(CCC)c1c([N+](=O)[O-])cc(S(N)(=O)=O)cc1[N+](=O)[O-] [Oryzalin]	1.08	0.918	0.931	0.876	0.99
[Na+].[O-][Cl+][O-] [Sodium chlorite]	–	1.07	0.996	1.06	1.34
Clc1cccc(Cl)c1Cl [1,2,3-Trichlorobenzene]	–	1.21	0.959	1.18	1.43

Compound	Renilla luciferase signal (concentration: 0.01 uM)	Renilla luciferase signal (concentration: 0.1 uM)	Renilla luciferase signal (concentration: 1 uM)	Renilla luciferase signal (concentration: 10 uM)	Renilla luciferase signal (concentration: 100 uM)
O=C(Nc1ccccc1)c1ccccc1I [Benodanil]	–	0.942	0.924	0.913	0.739
O=P(Oc1ccccc1)(Oc1ccccc1)Oc1ccccc1 [Triphenyl phosphate]	–	0.815	0.778	0.825	1.02
CNC(=O)N(C)c1nnc(C(C)(C)C)s1 [Tebuthiuron]	1.19	0.795	1.02	0.738	1.26
C#CCN1C(=O)COc2cc(F)c(N3C(=O)C4=C(CCCC4)C3=O)cc21 [Flumioxazin]	1.13	1.14	0.954	1.11	0.949
Cc1cc(O)ccc1Cl [4-Chloro-3-methylphenol]	–	0.999	1.09	0.977	1.06
COC(=O)C(C)Oc1ccc(Oc2ccc(Cl)cc2Cl)cc1 (stereo not given) [Diclofop-methyl]	1.01	0.869	0.732	0.936	2.15
CC12CC1(C)C(=O)N(c1cc(Cl)cc(Cl)c1)C2=O (stereo not given) [Procymidone]	–	0.813	1.07	1.07	1.27
CS/C(C)=N/OC(=O)N(C)SN(C)C(=O)O/N=C(\C)SC [Thiodicarb]	1	0.646	0.895	0.91	0.0128
CC(c1ccc(O)cc1)(c1ccc(O)cc1)c1ccc(O)cc1 [4,4',4"-Ethane-1,1,1-triyltriphenol]	–	0.468	0.58	0.509	0.0116
Cc1ccn2nc(S(=O)(=O)Nc3c(F)cccc3F)nc2n1 [Flumetsulam]	0.963	1.07	0.959	1.07	1.67
CC(C)(C)c1ccccc1O [2-tert-Butylphenol]	–	0.823	0.913	0.724	0.378
C[C@@H]1C[C@@H]([C@H](O)CC2CC(=O)NC(=O)C2)C(=O)[C@@H](C)C1 [Cycloheximide]	–	0.674	0.0448	0.0298	0.0285
CN(C)c1ccc(C(=O)c2ccc(N(C)C)cc2)cc1 [Michler's ketone]	–	1.09	1.03	0.702	0.267
Cc1cc(Cc2ccc(N)c(C)c2)ccc1N [4,4'-Methylenebis(2-methylaniline)]	–	1.07	1.1	0.902	0.647
COc1nc(NC(C)C)nc(NC(C)C)n1 [Prometon]	0.865	0.628	0.707	1.02	1.41
CNC(=O)ON=C(C)SC [Methomyl]	0.945	0.951	1.1	1.04	1.25
CC(C)N(C(=O)SCC(Cl)=C(Cl)Cl)C(C)C [Tri-allate]	1.05	1.11	1.06	1.06	1.76
CCNc1nc(NC(C)C)nc(SC)n1 [Ametryn]	0.34	0.318	0.3	0.543	1.78
COP(N)(=O)SC (stereo not given) [Methamidophos]	1.08	0.989	1.14	1.04	2.27
CN(C)C(=S)[S-].CN(C)C(=S)[S-].[Zn+2] [Ziram]	–	0.814	0.726	0.999	0.0214
Cc1c(F)c(F)c(COC(=O)C2C(/C=C(\Cl)C(F)(F)F)C2(C)C)c(F)c1F (stereo not given) [Tefluthrin]	0.953	0.885	1.03	0.886	1.47

Compound	Renilla luciferase signal (concentration: 0.01 uM)	Renilla luciferase signal (concentration: 0.1 uM)	Renilla luciferase signal (concentration: 1 uM)	Renilla luciferase signal (concentration: 10 uM)	Renilla luciferase signal (concentration: 100 uM)
CN1C2CC(OC(=O)C(CO)c3ccccc3)CC1C1OC12 (stereo not given) [Scopolamine]	0.78	0.722	0.931	0.834	1.62
COC(=O)NS(=O)(=O)c1ccc(N)cc1 [Asulam]	1.08	1.11	0.923	0.97	2
CNC(=O)ON=CC(C)(C)SC [Aldicarb]	1.1	0.924	0.97	0.918	1.72
CN/C(=N\[N+](=O)[O-])NCc1cnc(Cl)s1 [Clothianidin]	0.978	0.964	0.897	1.05	1.48
C[C@]12CCC(=O)C[C@@H]1CC[C@@H]1[C@@H]2CC[C@]2(C)[C@@H](O)CC[C@@H]12 [5alpha-Dihydrotestosterone]	–	0.867	0.848	1	2.06
COC(=O)N(OC)c1ccccc1COc1ccn(-c2ccc(Cl)cc2)n1 [Pyraclostrobin]	1.35	0.995	0.707	0.149	0.113
CSC(=O)c1c(C(F)F)nc(C(F)(F)F)c(C(=O)SC)c1CC(C)C [Dithiopyr]	0.664	0.813	0.927	0.835	1.14
CCc1cnc(C2=NC(C)(C(C)C)C(=O)N2)c(C(=O)O)c1 (stereo not given) [Imazethapyr]	1.11	0.962	0.96	0.991	1.58
CCCCCOC(=O)c1ccccc1C(=O)OCCCCC [Dipentyl phthalate]	–	0.95	0.861	0.91	1.18
COc1cc(C=O)cc2c1[C@H](COC(N)=O)[C@]1(OC(C)=O)ON2C[C@H]2[C@@H]1N2C(C)=O	–	0.566	0.0435	0.0233	0.0248
c1cc2ccc3cccc4ccc(c1)c2c34 [Pyrene]	–	0.967	0.928	1.05	0.889
Cc1ccccc1N [2-Methylaniline]	–	1.15	1.29	1.25	1.25
CC1(C)C(C=C(Cl)Cl)C1C(=O)OC(C#N)c1ccc(F)c(Oc2ccccc2)c1 (stereo not given) [Cyfluthrin]	1.01	1.31	1.27	0.975	1.1
Oc1ccc2ccc3cccc4ccc1c2c34 [1-Hydroxypyrene]	–	1.01	1.06	1.09	0.811
Cc1cnc(C2=NC(=O)C(C)(C(C)C)N2)c(C(=O)O)c1 (stereo not given) [Imazapic]	1.11	1.17	1.18	1.14	1.72
CC(C)COC(=O)c1ccccc1C(=O)OCC(C)C [Diisobutyl phthalate]	–	0.825	0.827	0.867	1.01
Nc1cnn(-c2ccccc2)c(=O)c1Cl [Chloridazon]	0.928	0.982	0.916	1.1	1.34
CC(C)(C)c1cc(C(C)(C)C)c(O)c(C(C)(C)C)c1 [2,4,6-Tris(tert-butyl)phenol]	–	0.951	1.04	1.18	1.73
O=[N+]([O-])c1ccc(Cl)cc1 [1-Chloro-4-nitrobenzene]	–	0.98	0.976	0.993	1.1

From the supplement of paper PMC9254222
